Source: the supplement of paper PMC12819154, “High-throughput peptide-centric local stability assay extends protein–ligand identification to membrane proteins, tissues and bacteria” (Nature Structural & Molecular Biology, 2025)

Compound: Nc1ncnc2c1ncn2[C@@H]1O[C@H](COP(=O)(O)OP(=O)(O)OP(=O)(O)O)[C@@H](O)[C@H]1O [adenosine 5'-triphosphate]
Test: log2 fold change of tryptic peptide abundance, ligand vs vehicle (limited proteolysis) (log2 ratio); higher = more trypsin-susceptible (destabilized)
Details: ligand concentration: 5 mM; sample: E. coli desalted lysate; replicate design: treated before aliquoting
Experimental: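 HT-PELSA: desalted E. coli K-12 BW25113 lysate (with 12 mM MgCl2) incubated with 5 mM ATP (pH 7) or water for 30 min at 25 C, then a 4 min trypsin pulse at 22 C. Peptides were quantified by DIA-MS (4 replicates). Value is the peptide log2 fold change (treated/control); negative = stabilized. Scale: negative = ligand-stabilized region.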
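Further: lysate desalted by size exclusion to strip endogenous ATP, peptide intensities built from DIA-NN precursor signals, and peptides missing any value discarded before comparison.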

UniProt P32703, sequence (P32703 whole entry): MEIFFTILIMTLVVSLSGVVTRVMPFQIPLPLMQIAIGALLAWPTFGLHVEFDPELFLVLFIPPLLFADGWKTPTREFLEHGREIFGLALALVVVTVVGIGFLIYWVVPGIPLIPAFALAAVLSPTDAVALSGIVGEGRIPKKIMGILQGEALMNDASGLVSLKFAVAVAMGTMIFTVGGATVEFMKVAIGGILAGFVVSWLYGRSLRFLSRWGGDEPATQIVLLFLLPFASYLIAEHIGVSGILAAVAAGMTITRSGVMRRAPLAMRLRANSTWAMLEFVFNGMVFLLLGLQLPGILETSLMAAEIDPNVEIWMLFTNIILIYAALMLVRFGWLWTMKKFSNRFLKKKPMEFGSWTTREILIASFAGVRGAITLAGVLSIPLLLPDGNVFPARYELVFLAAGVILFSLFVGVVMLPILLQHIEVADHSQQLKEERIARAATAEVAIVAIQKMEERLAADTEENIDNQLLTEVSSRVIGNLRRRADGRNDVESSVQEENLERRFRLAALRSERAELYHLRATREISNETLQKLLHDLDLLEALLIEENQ
UniProt P0AAB8, sequence (P0AAB8 whole entry): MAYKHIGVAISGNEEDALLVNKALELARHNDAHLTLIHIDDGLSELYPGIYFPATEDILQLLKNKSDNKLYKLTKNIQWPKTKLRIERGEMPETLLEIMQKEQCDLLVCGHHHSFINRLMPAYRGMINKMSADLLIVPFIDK
UniProt P37182, sequence (P37182 whole entry): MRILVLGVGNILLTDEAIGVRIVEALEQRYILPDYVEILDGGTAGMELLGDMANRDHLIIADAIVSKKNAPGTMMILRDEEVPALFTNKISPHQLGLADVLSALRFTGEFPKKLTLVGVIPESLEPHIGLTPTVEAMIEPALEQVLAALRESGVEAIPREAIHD
UniProt P77433, sequence (P77433 whole entry): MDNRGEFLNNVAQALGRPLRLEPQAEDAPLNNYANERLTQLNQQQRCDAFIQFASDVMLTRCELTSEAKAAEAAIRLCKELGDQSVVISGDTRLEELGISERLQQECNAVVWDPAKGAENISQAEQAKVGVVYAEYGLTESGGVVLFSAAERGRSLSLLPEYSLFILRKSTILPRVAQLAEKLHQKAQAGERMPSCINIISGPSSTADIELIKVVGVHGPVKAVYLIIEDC
UniProt P00888, sequence (P00888 whole entry): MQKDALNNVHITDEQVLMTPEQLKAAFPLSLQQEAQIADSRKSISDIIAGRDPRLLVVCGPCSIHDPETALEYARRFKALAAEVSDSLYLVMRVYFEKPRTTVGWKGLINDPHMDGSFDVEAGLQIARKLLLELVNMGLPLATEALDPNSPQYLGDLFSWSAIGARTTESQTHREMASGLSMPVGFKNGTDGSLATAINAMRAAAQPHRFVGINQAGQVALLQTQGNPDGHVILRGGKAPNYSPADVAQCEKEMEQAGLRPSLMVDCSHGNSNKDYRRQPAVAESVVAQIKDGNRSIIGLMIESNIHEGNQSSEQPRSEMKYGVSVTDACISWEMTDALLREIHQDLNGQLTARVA
UniProt P36999, sequence (P36999 whole entry): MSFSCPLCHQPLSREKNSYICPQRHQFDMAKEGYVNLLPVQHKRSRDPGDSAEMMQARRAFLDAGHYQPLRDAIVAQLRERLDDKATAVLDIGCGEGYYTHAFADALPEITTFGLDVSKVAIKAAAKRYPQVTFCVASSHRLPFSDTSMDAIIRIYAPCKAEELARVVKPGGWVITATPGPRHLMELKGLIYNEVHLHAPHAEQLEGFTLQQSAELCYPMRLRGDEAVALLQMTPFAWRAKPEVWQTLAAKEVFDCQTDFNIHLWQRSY
UniProt P11868, sequence (P11868 whole entry): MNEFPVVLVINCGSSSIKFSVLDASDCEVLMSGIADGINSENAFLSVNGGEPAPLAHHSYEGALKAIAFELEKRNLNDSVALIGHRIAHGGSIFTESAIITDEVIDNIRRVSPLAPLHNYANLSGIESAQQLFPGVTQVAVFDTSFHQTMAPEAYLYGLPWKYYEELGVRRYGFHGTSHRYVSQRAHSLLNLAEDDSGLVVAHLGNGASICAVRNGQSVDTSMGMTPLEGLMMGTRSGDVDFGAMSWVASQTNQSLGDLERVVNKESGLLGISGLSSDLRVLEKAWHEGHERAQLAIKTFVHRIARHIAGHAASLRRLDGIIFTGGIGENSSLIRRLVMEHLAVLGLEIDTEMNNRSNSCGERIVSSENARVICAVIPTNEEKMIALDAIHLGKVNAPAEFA
UniProt P37766, sequence (P37766 whole entry): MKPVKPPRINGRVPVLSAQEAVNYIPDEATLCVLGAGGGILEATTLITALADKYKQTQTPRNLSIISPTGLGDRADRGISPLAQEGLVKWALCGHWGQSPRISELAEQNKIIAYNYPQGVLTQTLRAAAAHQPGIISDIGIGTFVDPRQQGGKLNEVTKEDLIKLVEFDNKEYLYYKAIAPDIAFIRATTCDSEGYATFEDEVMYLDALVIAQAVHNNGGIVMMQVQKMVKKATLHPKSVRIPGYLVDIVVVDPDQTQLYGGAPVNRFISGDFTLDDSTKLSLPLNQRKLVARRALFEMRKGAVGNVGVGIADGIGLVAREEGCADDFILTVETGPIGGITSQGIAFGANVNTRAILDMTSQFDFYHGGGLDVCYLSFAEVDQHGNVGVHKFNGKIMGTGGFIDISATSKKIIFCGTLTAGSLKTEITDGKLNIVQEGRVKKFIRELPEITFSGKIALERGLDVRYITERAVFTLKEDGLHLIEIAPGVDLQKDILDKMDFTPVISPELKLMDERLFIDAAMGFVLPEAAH
UniProt P42630, sequence (P42630 whole entry): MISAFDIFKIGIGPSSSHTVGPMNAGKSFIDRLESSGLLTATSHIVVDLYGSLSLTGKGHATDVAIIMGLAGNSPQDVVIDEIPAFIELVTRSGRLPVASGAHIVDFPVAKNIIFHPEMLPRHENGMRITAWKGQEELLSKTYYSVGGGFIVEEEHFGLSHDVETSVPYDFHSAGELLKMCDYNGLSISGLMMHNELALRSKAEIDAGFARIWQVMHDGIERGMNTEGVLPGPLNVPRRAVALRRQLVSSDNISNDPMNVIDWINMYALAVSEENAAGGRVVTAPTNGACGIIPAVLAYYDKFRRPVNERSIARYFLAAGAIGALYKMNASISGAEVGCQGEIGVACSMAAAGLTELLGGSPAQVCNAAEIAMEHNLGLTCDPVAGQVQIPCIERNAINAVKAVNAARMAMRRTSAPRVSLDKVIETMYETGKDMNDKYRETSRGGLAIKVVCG
UniProt P0DMC5, sequence (P0DMC5 whole entry): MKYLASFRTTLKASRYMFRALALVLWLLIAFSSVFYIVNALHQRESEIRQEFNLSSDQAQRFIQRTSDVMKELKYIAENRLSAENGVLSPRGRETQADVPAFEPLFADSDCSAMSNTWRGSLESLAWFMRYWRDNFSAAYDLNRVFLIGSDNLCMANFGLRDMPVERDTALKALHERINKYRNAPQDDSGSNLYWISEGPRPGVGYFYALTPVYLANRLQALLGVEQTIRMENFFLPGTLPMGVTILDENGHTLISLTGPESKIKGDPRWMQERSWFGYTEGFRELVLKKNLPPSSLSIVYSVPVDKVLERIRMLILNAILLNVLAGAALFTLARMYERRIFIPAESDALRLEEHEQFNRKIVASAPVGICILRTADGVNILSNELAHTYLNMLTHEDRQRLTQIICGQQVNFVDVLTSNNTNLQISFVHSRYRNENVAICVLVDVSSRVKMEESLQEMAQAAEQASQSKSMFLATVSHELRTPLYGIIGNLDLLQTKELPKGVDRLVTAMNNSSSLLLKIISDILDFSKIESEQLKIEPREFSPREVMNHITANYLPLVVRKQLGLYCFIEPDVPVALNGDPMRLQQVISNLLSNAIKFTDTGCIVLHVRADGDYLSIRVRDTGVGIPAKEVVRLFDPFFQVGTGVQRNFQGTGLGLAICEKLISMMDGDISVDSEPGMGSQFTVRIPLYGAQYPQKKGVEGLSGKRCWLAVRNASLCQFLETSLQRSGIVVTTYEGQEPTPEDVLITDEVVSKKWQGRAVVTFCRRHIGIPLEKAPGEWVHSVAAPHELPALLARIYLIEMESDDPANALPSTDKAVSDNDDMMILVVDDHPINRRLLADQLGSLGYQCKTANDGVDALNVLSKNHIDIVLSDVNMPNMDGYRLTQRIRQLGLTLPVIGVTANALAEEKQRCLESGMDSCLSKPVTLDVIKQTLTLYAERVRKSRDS
UniProt P23894, sequence (P23894 whole entry): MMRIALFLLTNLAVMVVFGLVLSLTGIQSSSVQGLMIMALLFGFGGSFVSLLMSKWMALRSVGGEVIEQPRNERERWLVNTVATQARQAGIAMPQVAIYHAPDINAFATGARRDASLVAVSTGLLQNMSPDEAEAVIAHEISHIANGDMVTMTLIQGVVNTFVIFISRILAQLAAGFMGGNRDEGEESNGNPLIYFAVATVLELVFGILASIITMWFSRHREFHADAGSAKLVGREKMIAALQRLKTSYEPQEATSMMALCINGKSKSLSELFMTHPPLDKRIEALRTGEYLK
UniProt P77721, sequence (P77721 whole entry): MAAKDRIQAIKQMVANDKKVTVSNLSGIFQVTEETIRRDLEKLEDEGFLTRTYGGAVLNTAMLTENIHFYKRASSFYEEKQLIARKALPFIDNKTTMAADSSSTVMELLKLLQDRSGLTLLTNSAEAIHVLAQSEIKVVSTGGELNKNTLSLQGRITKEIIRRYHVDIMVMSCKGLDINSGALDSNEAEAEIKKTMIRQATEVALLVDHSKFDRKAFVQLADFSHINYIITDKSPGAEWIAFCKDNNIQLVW
UniProt P75960, sequence (P75960 whole entry): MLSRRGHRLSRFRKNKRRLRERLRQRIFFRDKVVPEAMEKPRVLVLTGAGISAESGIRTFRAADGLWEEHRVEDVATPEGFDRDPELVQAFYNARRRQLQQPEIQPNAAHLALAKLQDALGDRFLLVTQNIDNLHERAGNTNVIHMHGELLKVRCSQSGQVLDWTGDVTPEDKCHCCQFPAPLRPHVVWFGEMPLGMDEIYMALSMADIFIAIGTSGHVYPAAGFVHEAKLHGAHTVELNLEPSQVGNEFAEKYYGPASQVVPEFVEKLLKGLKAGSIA

Target | log2 fold change
UniProt P28861 (peptide sequence: ETAAGSLTGR, peptide start residue: 175) | -1.31
UniProt P75728 (peptide sequence: LVIGADGANSQVR, peptide start residue: 160) | 0.798
UniProt P0DMC5 (peptide sequence: FTDTGCIVLHVR, peptide start residue: 600) | -1.13
UniProt P75960 (peptide sequence: LHGAHTVELNLEPSQVGNEFAEK, peptide start residue: 231) | 0.525
UniProt P77721 (peptide sequence: VVSTGGELNK, peptide start residue: 138) | -0.442
UniProt P36999 (peptide sequence: RYPQVTFCVASSHR, peptide start residue: 128) | -0.656
UniProt P37626 (peptide sequence: TVETSDER, peptide start residue: 297) | 0.336
UniProt P77265 (peptide sequence: QHPEFYLR, peptide start residue: 103) | -0.556
UniProt Q46861 (peptide sequence: EALPGWSGVDSTRLDTPGK, peptide start residue: 229) | 0.959
UniProt P45799 (peptide sequence: SLQKPTILNVETVAR, peptide start residue: 4) | -1.1
UniProt P42630 (peptide sequence: ITAWKGQEELLSK, peptide start residue: 129) | 0.565
UniProt P32144 (peptide sequence: NILLVADHTK, peptide start residue: 206) | -0.398
UniProt Q59385 (peptide sequence: LVTDEGEK, peptide start residue: 327) | 1.76
UniProt P00888 (peptide sequence: LLVVCGPCSIHDPETALEYARR, peptide start residue: 55) | 0.547
UniProt P11868 (peptide sequence: AWHEGHER, peptide start residue: 285) | -1.02
UniProt P0AAB8 (peptide sequence: EQCDLLVCGHHHSFINR, peptide start residue: 102) | -0.697
UniProt P37766 (peptide sequence: AIAPDIAFIR, peptide start residue: 178) | -0.633
UniProt P77300 (peptide sequence: STLHSLLK, peptide start residue: 38) | -0.881
UniProt P76542 (peptide sequence: VAEDWFATR, peptide start residue: 108) | -0.902
UniProt P52061 (peptide sequence: FHCVLVYLR, peptide start residue: 118) | -0.642
UniProt P24203 (peptide sequence: ILLTKTDVAGEAEKLHER, peptide start residue: 155) | 1.26
UniProt P37182 (peptide sequence: ESGVEAIPR, peptide start residue: 151) | 0.522
UniProt P77544 (peptide sequence: QIQAWLR, peptide start residue: 104) | 0.878
UniProt P23894 (peptide sequence: SVGGEVIEQPR, peptide start residue: 61) | 2.55
UniProt P0A9L8 (peptide sequence: FAAQAVMGSAK, peptide start residue: 203) | -0.702
UniProt P77433 (peptide sequence: GEFLNNVAQALGRPLR, peptide start residue: 5) | 0.243
UniProt P32703 (peptide sequence: AATAEVAIVAIQK, peptide start residue: 440) | 1.52
UniProt P37765 (peptide sequence: EIESIIEAGRVSVDGK, peptide start residue: 19) | 0.997
UniProt P76440 (peptide sequence: EELDEFPASEKEFTSAR, peptide start residue: 286) | 0.874
UniProt P06710 (peptide sequence: HQLEHILNEEHIAHEPR, peptide start residue: 185) | -1.86
